Measured values reported in PubChem BioAssay AID485346 (Sanford-Burnham Center for Chemical Genomics, 2010).
Out of some 330,000 compounds screened, about 10,000 (3%) were called active. The sample holds actives, similar compounds and a random draw of the others, so the mix is not that of the screen.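 Rule for the calls: active = inhibition of at least 50% at 8 µM in the primary screen; inactive = the rest.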

biological target: Protein Mdm4 (Homo sapiens) + E3 ubiquitin-protein ligase Mdm2 (Homo sapiens) (UniProt O15151+Q00987); test: disruptors of Mdm2/MdmX RING complex – cell-based, luminescence, split luciferase, SaOS-2, uHTS, primary screen (AID 485346); details: SaOS-2 split-luciferase Mdm2/MdmX complementation, at 8 µM, active compounds read high
Sequence (O15151 whole entry, looked up): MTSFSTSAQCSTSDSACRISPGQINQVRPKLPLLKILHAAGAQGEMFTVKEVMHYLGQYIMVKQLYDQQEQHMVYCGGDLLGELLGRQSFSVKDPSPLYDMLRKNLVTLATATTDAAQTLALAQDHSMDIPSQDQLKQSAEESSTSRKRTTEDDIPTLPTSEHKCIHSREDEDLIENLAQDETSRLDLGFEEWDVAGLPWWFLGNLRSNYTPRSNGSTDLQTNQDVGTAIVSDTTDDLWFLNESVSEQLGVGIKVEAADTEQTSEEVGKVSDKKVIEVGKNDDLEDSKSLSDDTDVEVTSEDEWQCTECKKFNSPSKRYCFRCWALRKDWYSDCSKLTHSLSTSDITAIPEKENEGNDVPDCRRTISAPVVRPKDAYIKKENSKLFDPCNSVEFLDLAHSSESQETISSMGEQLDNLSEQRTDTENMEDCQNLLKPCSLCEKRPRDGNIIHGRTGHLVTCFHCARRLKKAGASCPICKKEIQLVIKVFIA
Sequence (Q00987 whole entry, looked up): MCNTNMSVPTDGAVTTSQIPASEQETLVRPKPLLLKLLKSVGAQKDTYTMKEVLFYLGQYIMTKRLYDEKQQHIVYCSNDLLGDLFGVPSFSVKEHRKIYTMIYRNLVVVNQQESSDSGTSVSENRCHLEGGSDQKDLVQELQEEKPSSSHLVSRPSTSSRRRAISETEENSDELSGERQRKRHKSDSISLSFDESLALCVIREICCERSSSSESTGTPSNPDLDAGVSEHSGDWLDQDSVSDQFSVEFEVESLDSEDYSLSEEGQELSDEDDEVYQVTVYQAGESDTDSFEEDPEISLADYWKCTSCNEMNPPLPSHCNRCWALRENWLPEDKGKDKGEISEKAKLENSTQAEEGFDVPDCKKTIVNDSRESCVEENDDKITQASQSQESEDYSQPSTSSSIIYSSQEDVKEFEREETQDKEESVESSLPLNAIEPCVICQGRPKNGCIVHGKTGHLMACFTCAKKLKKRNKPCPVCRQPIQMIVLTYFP

inhibition, active:
Cc1c(CN2CCC(CO)(CCOc3ccccc3)CC2)[nH]c2ccc(Cl)cc12 89.6%, CCOC(=O)N1CCN(C(=O)c2ccc(S(=O)(=O)c3ccc(C)cc3)c(NC(C)=O)c2)CC1 50.8%, Cc1cccc(Nc2ccccc2C(=O)NCc2ccco2)c1C 54.5%, Cc1cc(C)c2c(-c3ccc(F)cc3)c(C#N)c(=O)n(C)c2n1 51.8%, Cc1ccc(Cc2cnc(NC(=O)/C(C#N)=C/c3ccc(-c4cccc([N+](=O)[O-])c4)o3)s2)cc1 97.9%, Cc1noc(C)c1-c1ccc2ncnc(NC(C)c3ccco3)c2c1 (configuration not stated) 83.9%, COc1ccc(NC(=O)/C(Cl)=C(/Cl)S(=O)Cc2ccc(C)cc2)cn1 (configuration not stated) 91.5%, O=C(/C(=C/c1cccc(Cl)c1)c1nc2ccccc2[nH]1)c1ccccc1 100%, Oc1ccc(N=Nc2nccs2)c(O)c1 53.8%, COc1cccc2sc(N(CCCN(C)C)C(=O)CCS(=O)(=O)c3ccccc3)nc12 73.6%, Cc1cc(CNC(=O)c2cccc([N+](=O)[O-])c2)c2ccccc2n1 57.9%, COc1cc(NC(=O)c2[nH]cnc2C(N)=O)cc(C(=O)Nc2cccc(C(F)(F)F)c2)c1 97.2%, CN(C)CCCN(C(=O)c1ccc(S(=O)(=O)N2CCCc3ccccc32)cc1)c1nc2ccc(F)cc2s1 76%, CCOC(=O)c1c(NC(=O)c2ccc(S(=O)(=O)N(C)CC3CCCO3)cc2)sc2c1CC(C)(C)NC2(C)C (configuration not stated) 79.5%, Cc1cc(C(=O)COC(=O)CNC(=O)c2ccc(F)cc2)c(C)n1Cc1ccco1 56.9%, CCN(CCCNC(=O)c1ccc2c(c1)NC(=O)CN2C)c1cccc(C)c1 82.6%, Cn1c(=O)n(C)c2cc(C(=O)Nc3ccc4c(c3)OCO4)ccc21 60.2%, CC(=O)N1CCc2c(sc(NC(=O)CCS(=O)(=O)c3ccccc3)c2C#N)C1 86.2%, N#CCC(=O)N/N=C/c1cn(Cc2ccc3ccccc3c2)c2ccccc12 67.9%, CC(C)Cc1nc(Nc2ccc(S(=O)(=O)N3CCCC3)cc2)c2nnn(Cc3ccccc3)c2n1 68.6%

inhibition, inactive:
OCC1(Cc2ccccc2C(F)(F)F)CCN(Cc2cccc3cnccc23)CC1 -16.9%, Cc1cccc2cc(CN(Cc3cccs3)C(=S)NCc3ccco3)c(=O)[nH]c12 19.1%, c1ccc(C2c3[nH]c4ccccc4c3CCN2Cc2cccn2-c2cccnc2)nc1 (configuration not stated) 5.09%, CC(=O)NCCc1ccc(S(=O)(=O)Nc2ccc(C)c(S(=O)(=O)N3CCOCC3)c2)cc1 2.62%, Cc1ccc(S(=O)(=O)N2[C@@H](c3ccc(Br)cc3)C(C(=O)O)=C[C@H]2CC2CCCC2)cc1 30.4%, Cc1ccc(-c2ccc(=O)n(CC(=O)NCCCN3CCCCC3)n2)cc1 2.15%, Cc1ccc(NC(=O)/C(=C/c2ccc([N+](=O)[O-])cc2)NC(=O)c2ccccc2)cc1 17.1%, O=C(COC(=O)c1cccnc1Cl)Nc1ccc(S(=O)(=O)N2CCOCC2)cc1 5.66%, CC1(C)CC(=O)C=C(c2cccc3c2Oc2ccccc2S3)C1 2.33%, CCOC(=O)N1CCN(C(=O)CSc2nc(=O)n3cccc(C)c3n2)CC1 -0.597%, CCOC(=O)[C@H]1[C@H]2COc3cc(OC)ccc3[C@@H]2N2C(=O)CN(Cc3ccc(Cl)cc3)C(=O)[C@@]12C -12%, N#Cc1ccc(C2=CC(=O)C[C@H](c3ccc(Cl)cc3)C2)cc1 -22.1%, CC(=O)OCCC(C)C 9.67%, O=C(NC(=S)Nc1ccccc1C(=O)O)c1ccc(-c2ccc(Br)cc2)o1 44.1%, O=S(=O)(Nc1cccc(Oc2ccc(Cl)cc2)n1)c1ccc(F)cc1 14.1%, COc1ccccc1C(=O)NCC(=O)NCCSc1ccc(Br)cc1 12.7%, Cc1ccc(/C=C/C(=O)O)cc1S(=O)(=O)N1CCC(Cc2ccccc2)CC1 -1.19%, COCCOC(=O)c1c(C)oc2cc(Br)c(OCC(N)=O)cc12 6.08%, COC(=O)c1ccc(COC(=O)c2cnc(Cl)c(Cl)c2)cc1 0.646%, O=C(CNC(=O)C12CC3CC(CC(C3)C1)C2)OCC(=O)N1CCCCC1 19.2%, COc1ccc(/C=C(/CC(=O)Nc2ccc(C)cc2)c2nc3ccccc3s2)cc1 -25.3%, Cc1cc(C)c2nc(N(CCN(C)C)C(=O)/C=C/c3cccs3)sc2c1 47.5%, Cc1cccc(NS(=O)(=O)c2cccc(C(=O)NNC(=O)c3ccccc3O)c2)c1 46%, CN1C(=O)[C@H]2[C@@H](/C=C/c3ccccc3)N3C(=O)CN(Cc4ccc(-c5ccccc5)cc4)C(=O)[C@@]3(C)[C@H]2C1=O 22.2%, CNC(=S)N/N=C/c1ccc(N2CCOCC2)s1 -16.1%, O=C1Nc2ccc([N+](=O)[O-])cc2C1=Nc1cccc(CO)c1 30.4%, CCN(CC(=O)N1CCCC1)S(=O)(=O)c1ccc(F)cc1 -4.05%, Cc1ccc(-c2cn3cc([N+](=O)[O-])ccc3n2)cc1 -68.9%, CCN(c1ccccc1)S(=O)(=O)c1ccc(C(=O)Nc2nccs2)cc1 -12.4%, COCCn1c(C)cc(C(=O)COC(=O)CNC(=O)c2ccco2)c1C 3.33%, CC1=CC(=C(C#N)c2nc3ccccc3s2)C=C(C)N1c1ccc(F)cc1F 12.5%, COc1ccc(-c2cc(C(=O)Nc3ccccc3O)c3ccccc3n2)cc1 9.09%, NC(=S)N/N=C/c1coc2cc(Cl)ccc2c1=O -1.23%, Cc1ccc(S(=O)(=O)/N=S(\C)C(C)C)cc1 (configuration not stated) 20.8%, Cc1cccc(C(=O)OC(C)C(=O)NC2CCCc3ccccc32)c1O (configuration not stated) 28.3%, COc1ccc2nc(/N=C(\N)NC(=O)Nc3ccccc3)nc(C)c2c1 29%, Cc1nc(Nc2ccc(S(=O)(=O)N3CCCC3)cc2)c2nnn(Cc3ccccc3)c2n1 3.4%, N#C/C(=C\c1ccccc1)c1n[nH]c(Cn2cncn2)n1 -1.38%, O=C1c2ccccc2C(=O)N1CCC(c1ccccc1)c1ccco1 (configuration not stated) -4.99%, Cn1c2ccccc2c(=O)c2c(O)cccc21 5.57%, Cc1nnc(Nc2ccccc2F)s1 1.11%, O=C(CNS(=O)(=O)c1cccc(C(F)(F)F)c1)Nc1ccccc1F -4.5%, O=C(Cn1ccc2cc(S(=O)(=O)N3CCCC3)ccc21)NCc1ccccc1 12.6%, CC1CC(C)CN(C(=O)CSc2ccsc2[N+](=O)[O-])C1 (configuration not stated) -7.54%, O=C(N/N=C/c1cccnc1)c1ccc(NC(=O)c2ccc(F)cc2)cc1 -2.66%, COc1ccc(N2CCC(CNC(=S)Nc3c(C)cccc3C)C2)cc1 (configuration not stated) 0.075%, C[C@]12c3[nH]c4ccc(Cl)cc4c3CCN1C(=O)[C@@H](CC(=O)NCCCn1ccnc1)C[C@@H]2C(=O)N1CCOCC1 4.12%, Cc1cc2oc(=O)cc(CN3CCN(Cc4ccccc4)CC3)c2cc1C -23.1%, O=C(NCC1CCCO1)c1ccc2ccccc2n1 (configuration not stated) -19.2%, CCCn1nc(C(=O)NNC(=O)CSCC(=O)Nc2cc(C)on2)c2ccccc2c1=O -23.6%, O=C(NNc1cc(Cl)ccc1Cl)c1cccnc1Cl 9.63%, CCN(CC)C(=O)CC(c1ccc2c(c1)OCO2)c1c(OC)cc(OC)c2c(-c3ccccc3)cc(=O)oc12 (configuration not stated) 13%, O=C(Nc1cccnc1)c1noc2c1CCCCC2 3.42%, Cc1cccc(NC(=O)CN2CCN(CC(=O)NCC3(N4CCCCC4)CCCCC3)CC2)c1C -24.2%, CC(C(=O)O)N1C(=O)c2cccc3cccc1c23 (configuration not stated) 14.4%, COc1cc(NS(=O)(=O)c2ccc(NC(=O)c3ccc(S(=O)(=O)N4CCCCC4)cc3)cc2)ncn1 13.5%, CC(C)c1ccc(NC(=O)[C@@H](NC(=O)N2CC(=O)Nc3ccccc32)C(C)C)cc1 46.3%, COc1ccc(-c2nnc(NC(=O)CS(=O)(=O)c3ccc(Cl)cc3)o2)c(OC)c1 -3.12%, COc1cc(CC(=O)N/N=C/c2ccccc2)c([N+](=O)[O-])cc1OC 10.3%, Cc1ccc(C(=O)NNC(=O)c2cccs2)cc1 -2.54%, CCS(=O)(=O)N1CCC(N2CCN(c3ccccc3)CC2)CC1 1.56%, CCn1cc(CCC(=O)NCc2ccc(F)cc2)c2ccccc21 -7.13%, CN(C)/C=C/c1c(C#N)c(=O)ncn1Cc1ccccc1 13.9%, COc1nnc(-c2ccc(C)c(S(=O)(=O)N(C)C)c2)c2ccccc12 13.5%, CC(=O)c1ccccc1NC(=O)CC1(CC(=O)O)CCCCC1 10.9%, NC(=O)c1ccc(Nc2ccc3nonc3c2[N+](=O)[O-])cc1 19.2%, CC(C)Oc1ccc(CCC(=O)NNC(=S)NCc2ccccc2)cc1 -12.8%, CCN(CC)S(=O)(=O)c1cc(C(=O)Nc2cc(S(=O)(=O)N3CCOCC3)ccc2N2CCCC2)ccc1F 26.3%, C=CCn1c(-c2ccccc2OCC)n[nH]c1=S 18.7%, COCc1c(C(=O)N/N=C(\C)c2ccncc2)nnn1-c1nonc1N -11.6%, O=C(C1=C[C@H](c2coc3ccccc3c2=O)C[C@H](OCc2ccc(CO)cc2)O1)N1CCN(Cc2ccccc2)CC1 8.82%, CC1Cc2ccccc2N1S(=O)(=O)c1cccc(C(=O)OCC(=O)N2CCOCC2)c1 (configuration not stated) 9.37%
